# Bioassay records from PubChem BioAssay.
# A selection: hits, their analogues and other compounds. The true share with any hit is near 1.1%.
# Tb PYK inh: inhibitors of Trypanosoma brucei pyruvate kinase. TbPYK enzyme, Kinase-Glo Plus ATP luminescence, 45 min. Q57TT1. 410,000 tested, 0.12% active. AID 624173. Potency, µM (titrated, usually from 76.8 µM), for the others: at the highest dose activity, negative = inhibition, hits mostly inhibitors; also: % is scaled to controls: 0 for no effect and ±100 for the full control effect; nearly all actives have a fitted effect of over 50% in size
#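 ADP (130 uM final) triggers the TbPYK reaction after compound addition; incubation is 45 min at room temperature. Kinase-Glo Plus is then added and luminescence imaged. Normalized data are fitted to concentration-effect curves.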
# RE007 growth inh: less growth of the S. pombe RE007 Vpr strain; 360,000 tested, 0.21% active; S. pombe RE007 Vpr strain, BacTiter-Glo ATP luminescence, 24 h; Potency, µM (series often up to 92.2 µM), for the others: top-dose activity change, negative = less growth, actives largely listed as inhibitors; active = well fitted falling curve with a large enough effect; inconclusive = small, poorly fitted or top-dose-only effect; inactive = no such curve, though single readings can be large or run the other way; also: % is scaled to controls: 0 for no effect and ±100 for the full control effect; nearly all actives have a fitted effect of over 50% in size
#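 Fission yeast RE007 carrying one integrated HIV-1 vpr copy, seeded at OD 0.01 in PMG+AL medium with 23 nL pinned compound. Grown 24 h at 30 degrees; viability read by BacTiter-Glo luminescence after 5 min.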
# Giardia FBPA inh-1: blocks Giardia fructose-bisphosphate aldolase activity | A8B2U2 | purified Giardia FBPA | Potency, µM (highest dose often 59.6 µM), for the others: top-dose activity, negative = inhibition, usual class: inhibitors | 290,000 tested, 0.71% active; also: % is scaled to controls: 0 for no effect and ±100 for the full control effect; nearly all actives have a fitted effect of over 55% in size
# Target sequence (A8B2U2 whole entry, looked up): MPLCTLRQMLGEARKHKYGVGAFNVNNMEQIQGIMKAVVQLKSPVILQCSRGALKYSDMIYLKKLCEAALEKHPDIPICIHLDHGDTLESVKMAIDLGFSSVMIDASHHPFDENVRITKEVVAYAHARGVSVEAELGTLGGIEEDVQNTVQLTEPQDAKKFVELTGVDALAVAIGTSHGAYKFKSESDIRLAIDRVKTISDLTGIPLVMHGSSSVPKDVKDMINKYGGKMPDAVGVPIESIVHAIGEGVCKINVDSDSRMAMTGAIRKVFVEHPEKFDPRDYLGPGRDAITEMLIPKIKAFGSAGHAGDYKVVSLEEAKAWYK
#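 40 nM FBPA preincubated 10 min at RT with compound (up to 57.5 uM final), then substrate plus GAPDH/TPI/NAD/arsenate coupling and diaphorase/resazurin added. Fluorescence read after 20 min at RT, 525/598 nm.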
# SARS PLpro yeast: inhibitors of SARS-CoV papain-like protease in yeast; 330,000 tested, 0.19% active; S. cerevisiae expressing SARS-CoV PLpro, growth rescue; Potency, µM (titrated, usually from 32.9 µM), inactives show top-dose activity, positive = growth rescue, most hits filed as activators; calls by dose curve; also: 0% is about no effect; nearly all actives have a fitted effect of over 55% in size
# LmPK inhibitor: blocks Leishmania mexicana pyruvate kinase activity | purified LmPK, Kinase-Glo ATP luminescence, 1 h | AID 1721 | Potency, µM (series often up to 57.5 µM), inactives show top-dose activity change, negative = inhibition, actives largely listed as inhibitors | 290,000 tested, 0.37% active | Q27686; also: % is scaled to controls: 0 for no effect and ±100 for the full control effect
#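 ATP generated from ADP (0.1 mM) and PEP (0.5 mM) by 0.1 nM LmPK over 1 h at room temperature (pH 7.2 imidazole buffer) was detected by coupled luciferase luminescence. Values were normalized to uninhibited and no-enzyme wells.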
# Giardia growth: Giardia lamblia growth inhibition; Giardia lamblia trophozoite growth inhibition; 1,500 tested, 5% active; shares compounds with Giardia FBPA inh-1; Potency, µM (series often up to 57.5 µM), for the others: top-dose activity change, negative = inhibition, actives largely listed as inhibitors;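 also: trophozoites exposed to compound for 48 h at 37 °C; % is scaled to controls: 0 for no effect and ±100 for the full control effect; nearly all actives have a fitted effect of over 70% in size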
# Mammalian tox: mammalian cytotoxicity of Giardia aldolase inhibitor hits. Potency, µM (series often up to 57.5 µM), without a hit: top-dose viability change, negative = toxicity, usual class: inhibitors. 1,500 tested, 4% active. mammalian cell viability counter-screen, qHTS. shares compounds with Giardia FBPA inh-1. AID 2786;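 also: Chinese hamster ovary cells used as mammalian cytotoxicity surrogate; viability measured as cellular ATP by luminescence; compound exposure lasted 48 h before reading; % is scaled to controls: 0 for no effect and ±100 for the full control effect; nearly all actives have a fitted effect of over 60% in size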
# Giardia FBPA inh-2: confirmation of Giardia fructose-bisphosphate aldolase inhibitors; shares compounds with Giardia FBPA inh-1; purified Giardia aldolase enzyme activity, qHTS; Potency, µM (titrated, usually from 57.5 µM), inactives show top-dose activity change, negative = inhibition, usual class: inhibitors; 1,500 tested, 5% active; AID 2787; also: % is scaled to controls: 0 for no effect and ±100 for the full control effect; nearly all actives have a fitted effect of over 45% in size
# Rabbit aldolase: selectivity test for Giardia aldolase inhibitors: rabbit aldolase; shares compounds with Giardia FBPA inh-1; Rabbit muscle FBPA enzyme inhibition, selectivity counter-screen; Potency, µM (highest dose often 57.5 µM), without a hit: at the highest dose activity, negative = inhibition, hits mostly inhibitors; 1,500 tested, 4% active; also: % is scaled to controls: 0 for no effect and ±100 for the full control effect; nearly all actives have a fitted effect of over 60% in size
# Target sequence (P00883 whole entry, looked up): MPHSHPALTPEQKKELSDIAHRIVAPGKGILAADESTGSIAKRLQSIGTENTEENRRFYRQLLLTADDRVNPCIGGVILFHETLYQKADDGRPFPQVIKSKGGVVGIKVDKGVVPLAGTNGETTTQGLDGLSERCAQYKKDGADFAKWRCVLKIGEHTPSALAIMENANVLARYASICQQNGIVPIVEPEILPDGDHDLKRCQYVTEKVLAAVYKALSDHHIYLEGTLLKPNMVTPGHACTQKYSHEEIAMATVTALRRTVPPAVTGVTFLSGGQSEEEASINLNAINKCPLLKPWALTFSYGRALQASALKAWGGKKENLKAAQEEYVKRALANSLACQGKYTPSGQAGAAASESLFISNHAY
# GAPDH counter: GAPDH inhibition flagged for Giardia aldolase hits; shares compounds with Giardia FBPA inh-1; GAPDH coupling enzyme counterscreen, biochemical, qHTS; Potency, µM (top dose mostly 57.5 µM), without a hit: at the top dose activity change, negative = inhibition, usual class: inhibitors; 1,500 tested, 6% active; also: % is scaled to controls: 0 for no effect and ±100 for the full control effect; nearly all actives have a fitted effect of over 55% in size
# Starred values were filed as active, the others as inactive; ? = inconclusive; · = no result given; [ ] = another dose, or the depositor's remark. Unless noted, calls follow the shape of the dose curve; as a rule, active = well fitted curve in the direction sought with a large enough effect; inconclusive = small, poorly fitted or top-dose-only effect, or another doubt; inactive = no such curve, though single readings can be large; an effect the other way counts as inactive or inconclusive. Potency is read from the fitted curve at half-maximal effect.
SMILES,Tb PYK inh,RE007 growth inh,Giardia FBPA inh-1,SARS PLpro yeast,LmPK inhibitor,Giardia growth,Mammalian tox,Giardia FBPA inh-2,Rabbit aldolase,GAPDH counter
NC(=S)N=Nc1ccc(NN=C(N)N)cc1,?,-20.5%,10µM*,2.0%,-6.3%,22.2%,-3.3%,?,?,?
CC(=O)Nc1ccc(-c2sc(Nc3cccc4ccccc34)n[n+]2-c2ccccc2)cc1,-5.1%,-4.2%,15.8µM*,2.6%,0.5%,31.6%,6.1%,7.3%,3.3%,12.7%
CC(=O)N1CCC(N(CCN2CCOCC2)C(=S)Nc2ccc(C)cc2)CC1,-7.9%,3.1%,7.06µM*,5.5%,6.5%,-19.2%[38.3 µM],-13.1%,1.9%,11.8%,5.1%
Cc1nccn1CC1CCc2c(c3ccccc3n2C)C1=O (stereo unspecified),-9.9%,17.1%[18.4 µM],20µM*,-1.9%,-14.4%,10.8%[10.4 µM],-0.9%,5.5%,4.3%,16.5%
COc1cc(Cl)ccc1NC(=S)N(CCN1CCOCC1)C1CCN(C(C)=O)CC1,-6.4%,-3.3%,17.7µM*,-1.0%,2.9%,-7.3%[10.4 µM],3.6%,6.0%,1.3%,4.9%
Cc1cc(O)c(C(C)C)cc1N=Cc1cc([N+](=O)[O-])ccc1O,-17.5%,-17.3%,?,-5.8%,2.9%,18.3%[38.3 µM],?,9.19µM*,13µM*,16.3µM*
O=C(O)c1ccc2cccnc2c1O,-7.0%,0.2%,19.9µM*,0.5%,-10.4%,-25.9%,7.3%,?,-22.5%,-25.4%
CN(C)CCOC1=Cc2ccccc2Sc2ccc(Cl)cc21,-3.8%,·,·,·,·,·,·,·,·,·
CSc1ccc(-c2sc(Nc3ccccc3)n[n+]2-c2ccccc2)cc1,-9.8%,-5.4%,25.1µM*,-2.2%,-14.2%,-28.3%,-24.2%,-0.6%,8.8%,1.7%
COc1cccc(C(=O)c2cn(CC(=O)Nc3cccc(C)c3C)c3nc(C)ccc3c2=O)c1,-7.4%,·,·,·,·,·,·,·,·,·
CC1CCCN(C/C=C/c2ccccc2[N+](=O)[O-])C1 (stereo unspecified),-4.1%,-5.1%,-7.8%,1.7%,4.3%,·,·,·,·,·
O=C(Nc1ccccc1)Oc1ccc[nH]c1=O,6.8%,-8.5%,1.41µM*,-1.6%,-6.9%,12.7%[38.3 µM],?,0.231µM*,0.73µM*,2.59µM*
COc1ccc(OC)c(S(=O)(=O)NNC(=S)Nc2ccc3c(c2)OCO3)c1,-11.6%,-12.0%,8.91µM*,3.0%,-0.3%,9.1%[38.3 µM],-0.8%,-16.0%,-10.4%,-16.6%
CCOc1cc(C(=O)NC(=S)Nn2cnnc2)cc(OCC)c1OCC,1.6%,7.2%,15.8µM*,-1.2%,0.0%,?,3.1%,2.5%,14.5%,-8.3%
Cc1ccc(S(=O)(=O)c2nnn(CC(=O)Nc3ccccc3C)c2N)cc1C,-6.6%,·,·,·,·,·,·,·,·,·
Cc1[nH]c2ccccc2c1/C=N/Nc1nncn1N,-4.6%,1.1%,12.6µM*,-3.1%,-0.7%,-11.6%,-18.7%,?,?,-27.4%
COc1ccc(CCNC(=O)CNCC2CCCO2)cc1OC (stereo unspecified),4.8%,2.3%,15.8µM*,0.8%,2.6%,-24.7%,13.8%,2.6%,5.2%,7.9%
Cc1ccc2nc(C)/c(=N\O)c(C)nc2c1,-12.2%,7.0%,·,-4.8%,-2.8%,·,·,·,·,·
CC(C)(C)NNC(=S)Nc1ccc(S(=O)(=O)N2CCOCC2)cc1,0.8%,-0.8%,22.3µM*,0.3%,0.7%,-2.8%[10.4 µM],-5.3%,-0.5%,7.3%,8.4%
CN(C)C(=O)Oc1cccc(-c2cn3cc(Cl)ccc3n2)c1,-7.2%,-19.8%,-14.0%,-15.3%,-3.8%,·,·,·,·,·
O=C(N/N=C/c1cccnc1)c1cc(O)c(O)c(O)c1,3.2%,0.4%,10µM*,-0.5%,-7.3%,?,5.8%,-25.5%,-20.1%,-8.5%
S=c1nc[nH]c2nc[nH]c12,-11.4%,8.2%[18.4 µM],7.94µM*,-3.1%,-4.5%,17.3%[38.3 µM],7.94µM*,?,5.2%,-5.8%
O=C(O)COc1ccccc1,3.9%,10.5%,·,-1.4%,·,·,·,·,·,·
O=C1CC(N2CCC(O)CC2)C(=O)N1c1ccc(Br)cc1 (stereo unspecified),-5.9%,?,1.7%,-17.0%,0.1%,·,·,·,·,·
C[n+]1nc(Nc2cccc3ccccc23)sc1-c1ccc(C(=O)O)cc1,·,·,-0.8%,2.3%,3.0%,·,·,·,·,·
SMILES,Tb PYK inh,RE007 growth inh,Giardia FBPA inh-1,SARS PLpro yeast,LmPK inhibitor,Giardia growth,Mammalian tox,Giardia FBPA inh-2,Rabbit aldolase,GAPDH counter
Cc1ccc2c(c1)-c1c(cnn1CC(=O)N1CCN(c3cc(C)ccc3C)CC1)CO2,-3.1%,·,·,·,·,·,·,·,·,·
O=C(O)c1ncn(Cc2ccc(Br)cc2)c1C(=O)O,11.9%,5.0%,14.1µM*,2.0%,-0.1%,-19.6%,1.2%,21.2%,21.7%,24.8%
C[C@@H](NC(=O)CN(c1ccccc1)S(=O)(=O)N(C)C)c1ccccc1,-0.5%,·,·,·,·,·,·,·,·,·
Nc1nc(=S)n(-c2ccccc2)[nH]1,-15.4%,3.9%,7.06µM*,-2.1%,3.5%,18.6%,-0.9%,2.3%,5.2%,9.3%
Cc1cccc(OCCSc2nc(N)cc(N)n2)c1,-5.9%,-2.4%,15.8µM*,-2.2%,2.5%,17.5%,16.7%,-0.8%,-2.6%,18.8%
CNC(=O)Oc1ccc2c(c1)[C@]1(C)CCN(C)[C@@H]1N2C,1.7%,0.0%,?,-12.7%,1.2%,·,·,·,·,·
CCC1(C)Cc2c(C#N)c(N)sc(=S)c2CO1 (stereo unspecified),-7.1%,-3.1%,2.23µM*,-12.8%,8.3%,6.3%[10.4 µM],-5.6%,-17.0%,-6.3%,-13.3%
COc1cc(C(=O)Nc2cc(C)c(O)c(-c3nc4cc(Cl)ccc4o3)c2)cc(OC)c1OC,6.2%,·,·,·,·,·,·,·,·,·
N#CC1=C(N)Oc2c(O)cc3ccccc3c2C1c1ccsc1 (stereo unspecified),3.2%,-2.1%,17.7µM*,4.1%,0.6%,6.9%[10.4 µM],-0.2%,?,?,?
